Experimental findings from PubChem BioAssay (NCATS) are described below.

Inconclusive results are not listed. The source made the active and inactive calls. Calls follow the shape of the dose curve; as a rule, active = well fitted cell-killing curve with a large enough effect; inconclusive = small, poorly fitted or top-dose-only effect; inactive = no such curve, though single readings can be large or run the other way.
Potency is read from the fitted curve at half-maximal effect.

The assay can be described thus: Quantitative High-Throughput drug screen in 47 multiple myeloma cell lines against the NCATS MIPE library collection: JIM3_ECACC cell viability assay (AID 1918963; also: nearly all actives have a fitted effect of over 35% in size). The conditions noted are these: JIM3 myeloma viability, CellTiter-Glo ATP, 48 h; series mostly up to 45.8 µM; viability, percent of control: at the top concentration. From the text:
PI: Beverly A. Mock Ph.D.
Laboratory of Cancer Biology and Genetics,
Center for Cancer Research, National Cancer Institute,
National Institute of Health, Bethesda, Maryland
Drug resistance and disease progression are common in multiple myeloma (MM) patients, underscoring the need for new therapeutic combinations. […] We hypothesized that effective combinations would reduce MYC expression and enhance p16 activity. […] These preclinical data identify potentially useful drug combinations for evaluation in drug-resistant MM and reveal potential mechanisms of combined drug sensitivity.
Described herein is the primary MIPE qHTS used to cherrypick compounds. Validated compounds were then further tested for potential synergistic activiy.
[1] Peat TJ, Gaikwad SM, Dubois W, Gyabaah-Kessie N, Zhang S, Gorjifard S, Phyo Z, Andres M, Hughitt VK, Simpson RM, Miller MA, Girvin AT, Taylor A, Williams D, D'Antonio N, Zhang Y, Rajagopalan A, Flietner E, Wilson K, Zhang X, Shinn P, Klumpp-Thomas C, McKnight C, Itkin Z, Chen L, Kazandijian D, Zhang J, Michalowski AM, Simmons JK, Keats J, Thomas CJ, Mock BA. Drug combinations identified by high-throughput screening promote cell cycle transition and upregulate Smad pathways in myeloma. Cancer Lett. 2023 Aug 1;568:216284. doi: 10.1016/j.canlet.2023.216284. Epub 2023 Jun 24. PMID: 37356470; PMCID: PMC10408729.
SEQUENCE No. (e.g., 1, 2, 3, etc.); […] (e.g., Cells, Incubation, Reagent, etc.); VALUE and DESCRIPTION.
1; Cells; 5 uL; white, solid bottom 1536-well Greiner assay plate.
2; Compounds; 23 nL; Kalypsis pin tool (Wako USA) equipped with a 1536-well pin head to transfer to the assay plates.
3; Incubation; 48 hours; 37C incubation.
4; Reagent;5uL; CellTiter Glo (Promega).
5; Detector; 425V; Luminescence; Viewlux PerkinElmer.
NOTES (numbers refer to Sequence numbers above)
1. The cell-based screening methods employed in this study were like those previously published. Briefly, the corresponding myeloma cell lines were screened in 1,536-well plates with 500 cells, 5-uL per well for inhibition of cell viability (assessed by measuring ATP levels with CellTiterGlo).
2. NCATS MIPE 4.0 library of approved and investigational drugs were added using the Kalypsis pin tool. Wells treated with DMSO only for 100% viability and media only wells for 0% viability were used as controls.
3. The assay plates were covered and incubated for 48 hours in a 37C, 5% CO2 incubator with controlled humidity.
4. After 48 hours, CellTilter-GloTM luminescent substrate mix (Promega) reagent was added to the assay plate and plates we incubated for 5 min at room temperature.
5. Signal was measured as median relative luminescence units on a ViewLux (PerkinElmer) multiplate reader.
[1] Heske CM, Davis MI, Baumgart JT, Wilson K, Gormally MV, Chen L, Zhang X, Ceribelli M, Duveau DY, Guha R, Ferrer M, Arnaldez FI, Ji J, Tran HL, Zhang Y, Mendoza A, Helman LJ, Thomas CJ. Matrix Screen Identifies Synergistic Combination of PARP Inhibitors and Nicotinamide Phosphoribosyltransferase (NAMPT) Inhibitors in Ewing Sarcoma. Clin Cancer Res. 2017 Dec 1;23(23):7301-7311. doi: 10.1158/1078-0432.CCR-17-1121. Epub 2017 Sep 12. PMID: 28899971; PMCID: PMC6636827.
In general terms: In ATP-based viability assays light output follows the ATP content of the culture.
`CC(C)C(=O)Oc1ccc(CO)cc1[C@H](CCN(C(C)C)C(C)C)c1ccccc1`: the “viability, percent of control” value was 87.3% (inactive).
For the compound `COc1ccc2c3c1OC1C[C@@H](O)C=C[C@@]31CCN(C)C2` (stereo not given in full), the Potency is 14.8 µM (active).
Still for that read-out and setting: to `CC[C@@]1(O)C[C@H](O[C@H]2C[C@H](N(C)C)[C@H](O[C@H]3C[C@H](O)[C@H](O[C@H]4CCC(=O)[C@H](C)O4)[C@H](C)O3)[C@H](C)O2)c2c(cc3c(c2O)C(=O)c2c(O)cccc2C3=O)[C@@H]1C(=O)OC` belongs 0.332 µM (active); to `C=C1C(=O)[C@@]23C(CC[C@@H]1[C@H]2O)[C@@]12CO[C@]3(O)[C@@H](O)[C@@H]1C(C)(C)CC[C@@H]2O` (stereo not given in full), 10.5 µM (active).
As to `O=C(O)CCC1CCC(c2cc(F)ccc2F)(S(=O)(=O)c2ccc(Cl)cc2)CC1` (stereo not given), the “viability, percent of control” value is 111% (inactive).
On the same count and under the same terms, to `O=C(OCC#CCSc1nnc(-c2cccc3ccccc23)o1)c1cc2ccccc2s1` belongs 117% (inactive).
Take `O=c1cc(N2CCOCC2)oc2c(-c3cccc4c3sc3ccccc34)cccc12`: the Potency was 3.32 µM (active).
As for `O=C(O)c1ccccc1C(=O)Nc1ccc(-c2ccccc2)cc1`, the “viability, percent of control” value was 126% (inactive).
As for `CC[C@H]1OC(=O)[C@H](C)[C@@H](O[C@H]2C[C@@](C)(OC)[C@@H](O)[C@H](C)O2)[C@H](C)[C@@H](O[C@@H]2O[C@H](C)C[C@H](N(C)C)[C@@H]2O)[C@](C)(O)C[C@@H](C)CN(C)[C@H](C)[C@@H](O)[C@]1(C)O`, the “viability, percent of control” value was 129% (inactive).
Consider `O=C(NCc1ccncc1)C12C[C@H]3C[C@@H](C1)CC(c1ccc(Cl)cc1)(C3)C2`, for which the Potency is 23.5 µM (active).
On to `CN(C)CCC=C1c2ccccc2COc2ccc(CC(=O)O)cc21`, for which the “viability, percent of control” value was 117% (inactive).
Regarding `CC=CC[C@@H](C)C(=O)[C@H]1C(=O)N[C@@H](C(C)C)C(=O)N(C)CC(=O)N(C)[C@@H](CC(C)C)C(=O)N[C@@H](C(C)C)C(=O)N(C)[C@@H](CC(C)C)C(=O)N[C@@H](C)C(=O)N[C@H](C)C(=O)N(C)[C@@H](CC(C)C)C(=O)N(C)[C@@H](CC(C)C)C(=O)N(C)[C@@H](C(C)C)C(=O)N1C`, the Potency is 23.5 µM (active).
For `O=C1C[C@@H](c2ccc(O)cc2)Oc2cc(O)cc(O)c21`, the “viability, percent of control” value was 93.7% (inactive).
Turning to `CN(C)C1CCN(C(=O)c2ccc(NC(=O)Nc3nc(N4CCOCC4)nc(N4CCOCC4)n3)cc2)CC1`, the Potency was 0.209 µM (active).
Still for that read-out and setting: to `CC(C)n1cnc2c(NCCCCCCNC(=O)OC(C)(C)C)nc(NCCO)nc21` belongs 18.7 µM (active).
For `C[C@@H]1CCN(C(=O)CC#N)C[C@H]1N(C)c1ncnc2[nH]ccc12`, the “viability, percent of control” value is 80.2% (inactive).
`N#CC(=C(N)Sc1ccccc1N)C(C#N)=C(N)Sc1ccccc1N`: the Potency is 18.7 µM (active).
The same measure, in the same setting: to `CCn1c(C(=O)N(C2CC2)C2CC2)cc2c3c(ncn3C)c(Nc3cc(C)n(C)n3)nc21` belongs 18.7 µM (active).
Take `CC(C)OC(=O)C(C)(C)Oc1ccc(C(=O)c2ccc(Cl)cc2)cc1`: the “viability, percent of control” value was 115% (inactive).
The same measure, in the same setting: to `NC1CCC(Nc2nc(Nc3ccc(C(=O)N4CCCCC4)cc3)c3ncn(-c4cccc(F)c4)c3n2)CC1` (stereo not given) belongs 92.7% (inactive).
Same read-out and setting: to `CC=CC(=O)N(CC)c1ccccc1C` belongs 104% (inactive).
With `COc1cc(Nc2ncc(F)c(Nc3ccc4c(n3)NC(=O)C(C)(C)O4)n2)cc(OC)c1OC`, the Potency was 0.935 µM (active).
In the case of `O=C(NC1CCOCC1)c1ccc(-c2cc(-c3cn[nH]c3-c3ccccn3)ccn2)cc1`, the “viability, percent of control” value is 104% (inactive).
Take `NC(=O)c1ccc2nc(-c3ccc(Oc4ccc(Cl)cc4)cc3)[nH]c2c1`: the Potency was 0.105 µM (active).
Still for that read-out and setting: to `CCS(=O)(=O)N1CC(CC#N)(n2cc(-c3ncnc4[nH]ccc34)cn2)C1` belongs 16.6 µM (active).
With `COc1cc(O)c2c(c1)C(=O)c1cc(C)cc(O)c1C2=O`, the “viability, percent of control” value was 93.7% [at 23.2 µM] (inactive).
On the same count and under the same terms, to `CC(C)(C)OC(=O)N[C@H]1CCCCCC=C[C@@H]2C[C@@]2(C(=O)NS(=O)(=O)C2CC2)NC(=O)[C@@H]2C[C@@H](OC(=O)N3Cc4cccc(F)c4C3)CN2C1=O` belongs 93.1% (inactive); to `CC(=Cc1ccccc1)C=C1SC(=S)N(CC(=O)O)C1=O`, 135% (inactive); to `O=C(Nc1c(Cl)cncc1Cl)c1ccc(OC(F)F)c(OCC2CC2)c1`, 122% (inactive).
Same read-out and setting: to `CC(C)(C)c1cc(C(=O)O)c(NC(=O)Nc2ccc3[nH]ncc3c2)s1` belongs 83.9% (inactive).
For `COc1cc2ncnc(-n3nc(-c4ccccn4)nc3N)c2cc1OC`, the Potency was 8.33 µM (active).
Still for that read-out and setting: to `COc1cc2ncnc(Nc3ccc(F)c(Cl)c3)c2cc1OCCCN1CCOCC1` belongs 13.6 µM (active).
Regarding `CO[C@H]1C(=O)[C@]2(C)[C@@H](OC)C[C@H]3OC[C@@]3(OC(C)=O)[C@H]2[C@H](OC(=O)c2ccccc2)[C@]2(O)C[C@H](OC(=O)[C@H](O)[C@@H](NC(=O)OC(C)(C)C)c3ccccc3)C(C)=C1C2(C)C`, the “viability, percent of control” value was 23.1% (inactive).
For `O=C(Nc1ccccc1-c1cn2c(CN3CCNCC3)csc2n1)c1cnc2ccccc2n1`, the Potency is 33.2 µM (active).
Regarding `CC1(C)O[C@H]2C[C@@H]3[C@H]4CCC5=CC(=O)C=C[C@]5(C)[C@@]4(F)[C@@H](O)C[C@]3(C)[C@]2(C(=O)CO)O1`, the “viability, percent of control” value was 106% (inactive).
In the case of `O=C(NCc1ccccc1)c1csc(Nc2ccncn2)n1`, the Potency was 14.8 µM (active).
With `c1ccc2c(Cc3c[nH]c4ccccc34)c[nH]c2c1`, the Potency was 10.5 µM (active).
On the same count and under the same terms, to `COC(=O)N[C@H](C(=O)N1CCC[C@@H]1c1ncc(-c2ccc(-c3ccc(-c4cnc([C@@H]5CCCN5C(=O)[C@@H](NC(=O)OC)C(C)C)[nH]4)cc3)cc2)[nH]1)C(C)C` belongs 18.7 µM (active).
`CCOC1OC(=O)C[C@H]1NC(=O)[C@@H]1CCCN1C(=O)[C@@H](NC(=O)c1ccc(N)c(Cl)c1)C(C)(C)C` (stereo not given in full): the “viability, percent of control” value was 113% (inactive).
For the compound `N[C@H](CSC(c1ccccc1)(c1ccccc1)c1ccccc1)C(=O)O`, the Potency is 10.5 µM (active).
